Source: PubChem BioAssay (NMMLSC)
Shown are actives, neighbours in structure and some others; about 3.5% of the full set was active somewhere.
BoNT F protease = BoNT/F light chain protease inhibitors, primary screen, biochemical, flow cytometry, MLPCN library; AID 588497, 2011; 0.22% of 360,000 active; Multiplex microsphere protease cleavage assay; Botulinum neurotoxin type F light chain protease (Clostridium botulinum); inhibition, % at 10 µM; in the data active = inhibition above about 35%, passing the limit was not always enough; inconclusive = no clear call, values can overlap the other calls; also: plate controls were buffer without enzyme for full effect and enzyme alone for no effect
BoNT A protease = BoNT/A light chain protease inhibitors, primary screen, biochemical, flow cytometry, MLPCN library. Botulinum neurotoxin type A light chain protease (Clostridium botulinum A str. ATCC 3502). multiplex microsphere protease substrate cleavage. inhibition, % at 10 µM. 0.17% of 360,000 active; also: plate controls were buffer without enzyme for full effect and enzyme alone for no effect
Autofluor counter = compound fluorescence in toxin protease inhibitor counterscreen; compound autofluorescence counterscreen, microsphere flow cytometry; active compounds read high; fluorescence intensity (concentration not given with the values); 3.1% of 360,000 active; AID 624483; in the data active = fluorescence intensity above about 16000; inconclusive = no clear call, values can overlap the other calls
Anthrax LF inh2 = Bacillus anthracis LF protease inhibitors, primary screen, biochemical, multiplex microsphere, MLPCN library; Lethal factor (Bacillus anthracis), P15917; multiplex microsphere protease cleavage assay; inhibition, % at 10 µM; 0.12% of 360,000 active; AID 588501, 2011; also: plate controls were buffer without enzyme for full effect and enzyme alone for no effect
Numbers without * were called inactive; ? = inconclusive. Rule as the data show it, unless noted: active = inhibition above about 30%; inconclusive = no clear call, values can overlap the other calls; inactive = below that.

SMILES | BoNT F protease | BoNT A protease | Autofluor counter | Anthrax LF inh2
COc1ccc(NC(=O)CNc2cc(C)ccc2C)cc1S(=O)(=O)N1CCOCC1 | -5 | 0 | 8749 | -7
COc1cccc(CNc2nc3cc(-c4cccc(C(=O)NCCO)c4)sc3c(=O)n2C)c1 | -3 | 0 | 3978 | -6
COc1ccc(-c2cc(CCC(=O)N3CCN(c4cc(C)ccc4C)CC3)[nH]n2)cc1 | -4 | 0 | 3853 | -4
Nc1nc(-c2cccnc2)nn1C(=O)COc1ccccc1 | -6 | -2 | 24503* | -2
NC(=O)c1ccc(CN2CCc3ccccc3C2)cc1 | -13 | 1 | 3456 | 1
O=C(NCC1CC1)C1Cc2c(-c3ccccc3Oc3ccccc3)ccnc2O1 (stereo not drawn) | 6 | 0 | 2858 | 4
Nc1c(C(=O)c2ccccc2)oc2ccc(Br)cc12 | -3 | -1 | 20833* | -4
CCCCNCc1cc(Br)c(OCC(=O)N2CCOCC2)c(OC)c1 | 7 | 8 | 16518* | -8
Cc1ccc(NC(=O)NCCCN2CCCC2=O)cc1 | 1 | 2 | 22287* | -2
CCC(C)[C@H](NC(=O)N1CCn2c1nc1ccccc12)C(=O)NCCc1ccc(OC)c(OC)c1 (stereo partly drawn) | 0 | -1 | 5791 | 0
COC(=O)C(NC(=O)C(C)Oc1ccccc1)C(C)C (stereo not drawn) | 0 | ? | 20348* | -6
COC(=O)CN(n1cnnc1)S(=O)(=O)c1ccccc1 | 4 | 2 | 22038* | -6
CCCn1c(N)c(Sc2ccc([N+](=O)[O-])cc2)c(=O)n(CCC)c1=O | -7 | -1 | 2509 | -1
CC1(C(=O)NC2CCCC2)CCC(=O)N1Cc1ccc2c(c1)OCO2 (stereo not drawn) | -7 | -4 | 25159* | -3
COCCOC(=O)C1=C(C)N=C2SCCC(=O)N2C1c1ccc(C(=O)OC)cc1 (stereo not drawn) | -10 | 0 | 3273 | 1
Nc1nnc(-c2ccc(F)cc2)s1 | -9 | 0 | 8383 | 3
COc1ccc(C2C(C(=O)Nc3cccnc3)=C(C)Nc3nc(-c4cccs4)nn32)cc1OC (stereo not drawn) | 2 | 0 | 6093 | -2
CN(CCOc1ccc(Cl)cc1)c1ccc(S(=O)(=O)N2CCCCC2)cn1 | -6 | ? | 24914* | -4
Cc1nn(Cc2c(F)c(F)c(F)c(F)c2F)c(C)c1NC(=O)c1ccc(COc2ccccc2Cl)o1 | 15 | 15 | 19196* | 0
COCC(=O)Nc1nc2n(n1)C(c1ccccc1Cl)CC(c1ccc(OC)cc1)N2 (stereo not drawn) | 0 | 1 | 20336* | 1
COc1ccc(Cl)cc1N(CC(=O)Nc1cccc(SC)c1)S(C)(=O)=O | 4 | 4 | 21540* | -6
O=C(OCc1ccccc1F)c1ccc2c(c1)-c1ccccc1C2=O | 0 | 3 | 19102* | 2
COC(=O)c1cccc(COC(=O)CNC(=O)c2ccco2)c1 | 0 | -3 | 20436* | -1
Cc1cc(C)cc(NC(=S)N=Nc2c(O)n(C)c3ccc(S(=O)(=O)N4CCOCC4)cc23)c1 | 4 | 37* | 1933 | 15
CCn1ncc(C2=NOC(C(=O)N3CCC(C(N)=O)CC3)C2)c1C (stereo not drawn) | 4 | ? | 21518* | -7
SMILES | BoNT F protease | BoNT A protease | Autofluor counter | Anthrax LF inh2
CCOC(=O)CCC(=O)Nc1ccccc1C(N)=O | -3 | ? | 22534* | -5
CCOC(=O)C(=O)Nc1ccccc1C(=O)OCC | -6 | -2 | 3848 | -2
COCCNc1nc2c(c(=O)n(Cc3cccc(Cl)c3)c(=O)n2C)n1C | 7 | -2 | 5111 | -2
Cc1ccc(OC2CCN(C(=O)[C@H]3O[C@@H](n4cnc5c(N)ncnc54)[C@H](O)[C@@H]3O)CC2)cc1 | 1 | 0 | 5767 | -8
COC(=O)C1=CN(c2ccc(OC)cc2)C=C(C(=O)OC)C1c1ccc(C)c([N+](=O)[O-])c1 | -3 | 1 | 1987 | 0
CCOC(=O)C1(Cc2ccccc2)CCCCCC1=O (stereo not drawn) | 0 | 0 | 4563 | 0
CCC(=O)Oc1c(C(=O)CC)cc2c(C)cc(=O)oc2c1C | 13 | 1 | 7504 | 0
O=c1[nH]c(SCc2ccccc2Cl)nc2c1CCCC2 | -3 | -1 | 20115* | 1
COc1ccc(OCC(=O)NNC(=O)CCc2ccccc2)cc1 | -4 | 0 | 2012 | 2
O=C1/C(=C\c2ccccn2)SC(=S)N1Nc1ncc(C(F)(F)F)cc1Cl | 3 | 2 | 22887* | 0
COc1cccc(CCc2nnc(CCC(=O)NC(C)Cc3cccs3)o2)c1 (stereo not drawn) | 0 | -1 | 3976 | -5
C/C=C/Cn1c(Br)nc2c1c(=O)[nH]c(=O)n2C | 1 | 1 | 22506* | -4
Cc1ccccc1Cn1nc(C)c(NC(=O)c2noc3c2CC(C(C)(C)C)CC3)c1C (stereo not drawn) | 4 | 0 | 7718 | -1
CCCN(CCC)S(=O)(=O)c1ccc(NS(C)(=O)=O)cc1 | -6 | 0 | 3144 | -2
CCn1ncc(C2=NOC(C(=O)NCC(C)C)C2)c1C (stereo not drawn) | 1 | -1 | 4388 | -3
COc1ccc(S(=O)(=O)N2CCCCC2)cc1NC(=O)CCNC(=O)c1ccc(Cl)cc1 | -6 | 0 | 2988 | 8
COc1ccc(C(=O)c2ccc(Br)cc2)cc1 | 2 | 2 | 20227* | 0
Cc1ccc(S(=O)(=O)c2c(N)n(NC(=O)c3ccccc3C)c3nc4ccccc4nc23)cc1 | -2 | 0 | 22674* | 0
N#C/C(=C/c1ccc(-c2ccccc2)o1)c1nc(-c2cccs2)cs1 | 30 | 48* | 15612 | 34*
CCCC/C(O)=C1\C(=O)CC(C)(C)CC1=Nc1ccccc1OC | -1 | 0 | 20312* | -1
CCOC(=O)c1[nH]c(C)c(C(=O)OCC(=O)NC(=O)NC(C)(C)C)c1C | 4 | 1 | 20160* | -2
Cc1cc(NN)nc(NS(=O)(=O)c2ccc(Cl)cc2)n1 | 3 | 0 | 4034 | -4
CC(C)C1=C2OC(N)=C(C#N)C(C#N)=C2C(C)CC1 (stereo not drawn) | -7 | -5 | 22045* | 0
O=S(=O)(Nc1nc2ccccc2nc1Cl)c1ccc(Cl)cc1 | -3 | 0 | 8294 | 1
COc1cc(/C=N/NC(=O)c2cccnc2)ccc1OS(=O)(=O)c1ccc(F)cc1 | -8 | -3 | 20771* | 1
Nc1nc(SCc2ccccc2Cl)c2ncn(C3OC(CO)C(O)C3O)c2n1 (stereo not drawn) | 1 | 0 | 2970 | -6
CC(=O)Nc1ccc(-c2ccnc3c2CC(C(=O)Nc2cccc(C(F)(F)F)c2)O3)cc1 (stereo not drawn) | -16 | -1 | 3784 | -10
CN1CCN(c2nc(-c3ccccn3)nc3ccccc23)CC1 | -1 | -1 | 23212* | -1
CCCCN(C(=O)c1nn(C)c(=O)c2ccccc12)c1c(N)n(CC(C)C)c(=O)[nH]c1=O | -8 | 0 | 9199 | 2
